From PubChem BioAssay (NCI) come the findings set out here.

Assay in all cases: NCI-60 one-dose screen, 48 h (100 = growth as untreated, 0 = no growth, -100 = all killed)
The subject of one assay is NCI-H23 lung. To be noted: 10 µM unless noted.
The test system of another assay is NCI-H226 lung. The following applies: 10 µM unless noted.
For another assay, the system named is NCI-H322M lung. To be noted: 10 µM unless noted.
A further assay has as its system HOP-62 NSCLC. To be noted: 10 µM unless noted.
Another assay has as its system NCI-H460 lung. To be noted: 10 µM unless noted.
The subject of the next assay is HOP-92 NSCLC. The following applies: 10 µM unless noted.
Another assay relates to NCI-H522 lung. To be noted: 10 µM unless noted.
The next assay relates to A549/ATCC NSCLC. To be noted: 10 µM unless noted.
For a further assay, the system named is 786-0 renal. To be noted: 10 µM unless noted.
Another assay has as its system COLO 205 colon. The following applies: 10 µM unless noted.
In the next assay the test system is DU-145 prostate. To be noted: 10 µM unless noted.
A further assay has as its system K-562 leukemia. The following applies: 10 µM unless noted.
For a further assay, the system named is MALME-3M melanoma. To be noted: 10 µM unless noted.
The next assay deals with MDA-MB-231 breast. The following applies: 10 µM unless noted.
A further assay has as its system RXF 393 renal. The following applies: 10 µM unless noted.
The next assay has as its system SF-268 CNS. The following applies: 10 µM unless noted.
In a further assay the test system is SF-295 CNS. The following applies: 10 µM unless noted.
Another assay relates to SF-539 CNS. The following applies: 10 µM unless noted.
Another assay deals with UACC-257 melanoma. The following applies: 10 µM.
A further assay relates to M14 melanoma. The following applies: 10 µM unless noted.

The panel holds about 83,000 compounds, 20% with a hit somewhere; the sample as a whole holds those more often.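 How to read the values: 0–100, growth inhibition (40 = 60% inhibited); 0, no net growth; -100 to 0, cell death (-40 = 40% of starting cells died; -100 = all dead).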 A number with no mark means an inactive call. The source made the active and inactive calls. How the source made its calls: active means growth percent below 10; inactive means the rest.

As for `O=C1[C@H]2Cc3c([nH]c4ccccc34)[C@@H](c3c(Cl)cccc3Cl)N2C(=O)CN1C1CCN(Cc2ccccc2)CC1`, the growth was 104% in the assay with NCI-H23 lung; 103% in the assay on NCI-H226 lung; 101% with NCI-H322M lung; 90.7% with HOP-62 NSCLC; 8% (active) in the assay with NCI-H460 lung; 83.8% in the assay on HOP-92 NSCLC. Also, the growth in the assay with NCI-H522 lung is 38.2%; in the assay with A549/ATCC NSCLC, 94.2%; in the assay on 786-0 renal, -58.2% (active); in the assay with COLO 205 colon, 101%; with DU-145 prostate it was 39.2%; in the assay on K-562 leukemia it was 5.96% (active). Also, the growth in the assay on MALME-3M melanoma is 61.4%; with MDA-MB-231 breast, 89.3%; with RXF 393 renal, 81.6%; in the assay on SF-268 CNS, 73.8%; in the assay on SF-295 CNS it was 106%; in the assay on SF-539 CNS it was 93.5%. Moreover, the growth in the assay with UACC-257 melanoma is 105%; in the assay with M14 melanoma, 78.1%.

Turning to `CC1(C)CC[C@]2(C(=O)O)CC[C@]3(C)C(=CCC4[C@@]5(C)C[C@@H](O)[C@@H]6OC(c7cccc([N+](=O)[O-])c7)OC[C@@]6(C)C5CC[C@]43C)C2C1` (stereo not given in full), the growth was 73.6% in the assay on NCI-H23 lung; 77.2% with NCI-H226 lung; 41.7% in the assay with NCI-H322M lung; 65.2% with HOP-62 NSCLC; 65.4% with NCI-H460 lung; 69.1% in the assay with HOP-92 NSCLC. For the same molecule, the growth in the assay with NCI-H522 lung is 71.8%; in the assay on A549/ATCC NSCLC, 37.1%; in the assay with 786-0 renal, 90.9%; with COLO 205 colon it was 53%; in the assay with DU-145 prostate, 60.1%; in the assay with K-562 leukemia it was 44.9%. For the same molecule, the growth in the assay with MALME-3M melanoma is 86.7%; in the assay on MDA-MB-231 breast, 82%; in the assay on RXF 393 renal it was 85.3%; with SF-268 CNS it was 74.6%; in the assay with SF-295 CNS, 36.8%; in the assay with SF-539 CNS it was 83.7%. Also, the growth in the assay on UACC-257 melanoma is 103%; in the assay on M14 melanoma it was 72.8%.

Regarding `CN1CCN(Cc2ccc(NC(=O)c3cncc(C#Cc4[nH]nc5ncncc45)c3)cc2C(F)(F)F)CC1`, the growth in the assay on NCI-H23 lung was 57.1%; with NCI-H226 lung, 55%; in the assay on NCI-H322M lung, 75.1%; in the assay with HOP-62 NSCLC, 65.7%; with NCI-H460 lung, 64.3%; with HOP-92 NSCLC it was -16% (active). In addition, the growth with NCI-H522 lung was 66.2%; in the assay with A549/ATCC NSCLC, 84.3%; in the assay with 786-0 renal it was 86.3%; in the assay with COLO 205 colon, 16.5%; in the assay on DU-145 prostate, 56.6%; in the assay on K-562 leukemia it was 12.4%. For the same molecule, the growth was -5.86% (active) in the assay on MALME-3M melanoma; 22.9% in the assay with MDA-MB-231 breast; 43.4% in the assay on RXF 393 renal; 73.7% in the assay on SF-268 CNS; 97% in the assay on SF-295 CNS; 43.4% in the assay with SF-539 CNS. The growth in the assay with UACC-257 melanoma is 86.1%; with M14 melanoma it was 15%.

`CN(C)C(=O)c1ccccc1-n1cnc2ccccc2c1=O`: the growth was 99.3% in the assay on NCI-H23 lung; 102% in the assay with NCI-H226 lung; 98.5% with NCI-H322M lung; 112% in the assay with HOP-62 NSCLC; 101% with NCI-H460 lung; 117% with HOP-92 NSCLC. Further, the growth with NCI-H522 lung was 101%; in the assay with A549/ATCC NSCLC, 99.2%; in the assay on 786-0 renal, 101%; in the assay on COLO 205 colon, 109%; in the assay on DU-145 prostate it was 105%; with K-562 leukemia it was 108%. Also, the growth in the assay on MALME-3M melanoma was 103%; with MDA-MB-231 breast, 100%; with RXF 393 renal it was 107%; with SF-268 CNS, 94.6%; in the assay on SF-295 CNS, 103%; in the assay on SF-539 CNS, 95.5%. Also, the growth is 98.5% in the assay on UACC-257 melanoma and 101% in the assay with M14 melanoma.

Take `CCN1C(=O)N(CC)C2SC(N/N=C/c3cccs3)=NC21` (stereo not given): the growth with NCI-H23 lung was 25.8%; in the assay with NCI-H226 lung, 36%; in the assay on NCI-H322M lung, 46.6%; in the assay with HOP-62 NSCLC, 32%; in the assay on NCI-H460 lung, 3.74% (active); in the assay on HOP-92 NSCLC, -7.41% (active). For the same molecule, the growth with NCI-H522 lung was -47.9% (active); in the assay on A549/ATCC NSCLC, 20.3%; in the assay on 786-0 renal it was 17.9%; in the assay with COLO 205 colon it was -63% (active); in the assay on DU-145 prostate, 14.6%; in the assay on K-562 leukemia, 11.5%. In addition, the growth is 66.4% in the assay on MALME-3M melanoma; 24.5% in the assay on MDA-MB-231 breast; 72.5% in the assay with RXF 393 renal; 35.7% with SF-268 CNS; 17.1% in the assay with SF-295 CNS; -9.73% (active) in the assay with SF-539 CNS. For the same molecule, the figures for the growth in the assay with UACC-257 melanoma and in the assay with M14 melanoma were 54.2% and 6.49% (active), respectively.

On to `CCN1C(=O)N(CC)C2C1NN=C1SC(c3ccccc3)=CC(=O)N12` (stereo not given), for which the growth was 33% with NCI-H23 lung; 40.4% in the assay on NCI-H226 lung; 50.6% in the assay on NCI-H322M lung; 30.7% in the assay on HOP-62 NSCLC; 6.45% (active) in the assay with NCI-H460 lung; 44.3% in the assay with HOP-92 NSCLC. In addition, the growth in the assay with NCI-H522 lung is -42.6% (active); in the assay with A549/ATCC NSCLC it was 36.3%; in the assay on 786-0 renal it was 37.6%; with COLO 205 colon, -40.3% (active); with DU-145 prostate, 26%; in the assay with K-562 leukemia, 11.7%. In addition, the growth in the assay on MALME-3M melanoma was 46.7%; in the assay on MDA-MB-231 breast, 38.8%; in the assay with RXF 393 renal, -11.1% (active); with SF-268 CNS, 62.4%; in the assay with SF-295 CNS it was 11.1%; with SF-539 CNS it was -8.38% (active). For the same molecule, the figures for the growth with UACC-257 melanoma and in the assay with M14 melanoma were 63.6% and 5.39% (active), respectively.

On to `O=C1c2c(c3c4cccnc4[nH]c3c3ccc4ccccc4c23)C(=O)N1CCN1CCOCC1`, for which the growth in the assay on NCI-H23 lung is 45.3%; with NCI-H226 lung it was 71.5%; in the assay with NCI-H322M lung it was 84.5%; with HOP-62 NSCLC, 47.6%; in the assay on NCI-H460 lung, 10.6%; in the assay on HOP-92 NSCLC it was 80.7%. In addition, the growth in the assay on NCI-H522 lung is 60.5%; in the assay on A549/ATCC NSCLC, 55.4%; with 786-0 renal it was 77.9%; in the assay with COLO 205 colon, 66.8%; with DU-145 prostate, 59.9%; in the assay on K-562 leukemia it was 37.2%. Further, the growth was 64.4% with MALME-3M melanoma; 86.8% with MDA-MB-231 breast; 92.8% with RXF 393 renal; 58.7% with SF-268 CNS; 51.4% with SF-295 CNS; 55.6% with SF-539 CNS. Also, the values for the growth in the assay on UACC-257 melanoma and with M14 melanoma were 84.1% and 47.4%, respectively.

Regarding `C#C[C@]1(O)CC[C@H]2[C@@H]3CC=C4c5sc(Nc6cc(OC)ccc6OC)nc5CC[C@]4(C)[C@H]3CC[C@@]21C`, the growth in the assay on NCI-H23 lung was 33.9%; in the assay with NCI-H226 lung, 60.4%; in the assay on NCI-H322M lung, 62.2%; in the assay on HOP-62 NSCLC it was 41.2%; in the assay on NCI-H460 lung, 26.6%; with HOP-92 NSCLC it was 51.4%. Moreover, the growth with NCI-H522 lung was 63.8%; with A549/ATCC NSCLC, 38%; in the assay on 786-0 renal, -2.79% (active); with COLO 205 colon it was 18.5%; with DU-145 prostate, 43.8%; in the assay with K-562 leukemia, 6.54% (active). Further, the growth with MALME-3M melanoma was 14.4%; in the assay with MDA-MB-231 breast, 35.9%; in the assay on RXF 393 renal, -57.4% (active); in the assay with SF-268 CNS, 30.8%; in the assay with SF-295 CNS, -67% (active); in the assay with SF-539 CNS, -19.4% (active). In addition, the growth is 0.933% (active) in the assay with UACC-257 melanoma and -1.11% (active) with M14 melanoma.
